Assay outcomes from PubChem.
Most compounds without a hit are left out; they make up all but 9.4% or so of the library.
SMN2 splice up = SMN2 splice variant enhancement. HEK293 SMN2-luciferase splicing reporter, luminescence, 30-36 h. Potency, µM (titrated, usually from 46.1 µM), for inactives: top-dose activity change, positive = activation, hits mostly activators. hit rate 2.8% among 210,000. AID 1458; further: % of control where 0% means no effect; nearly all actives have a fitted effect of over 55% in size
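HEK293 cells carry an SMN2 minigene-luciferase reporter in which exon 7 inclusion puts luciferase in frame. Cells were seeded at 2000 cells/well, attached for 10-12 hours, then exposed to compounds for 30-36 hours at 37C before ONE-Glo luminescence.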
Rab9 prom act = activators of Rab9 promoter; Huh7 Rab9 promoter-luciferase reporter, luminescence, 24 h; Potency, µM (top dose mostly 9.22 µM), for inactives: top-dose activation, negative = inhibition, actives largely listed as activators; hit rate 2.8% among 320,000; further: % of control where 0% means no effect; nearly all actives have a fitted effect of over 60% in size
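Measured in stably transfected Huh7 cells bearing a Rab9 promoter–luciferase construct: 24 h compound treatment at 37 °C, followed by luminescence detection.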
FLuc modulator = inhibits or activates purified firefly luciferase, miR-21 counter-screen. hit rate 6.9% among 360,000. purified FLuc, Km substrates, luminescence inhibition. Potency, µM (top dose mostly 57.5 µM), without a hit: at the top dose activity change, negative = inhibition, hits mostly inhibitors. P08659;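 further: plate controls were vehicle for no effect and reference inhibitor for full effect; nearly all actives have a fitted effect of over 55% in size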
Target sequence (P08659 whole entry, looked up): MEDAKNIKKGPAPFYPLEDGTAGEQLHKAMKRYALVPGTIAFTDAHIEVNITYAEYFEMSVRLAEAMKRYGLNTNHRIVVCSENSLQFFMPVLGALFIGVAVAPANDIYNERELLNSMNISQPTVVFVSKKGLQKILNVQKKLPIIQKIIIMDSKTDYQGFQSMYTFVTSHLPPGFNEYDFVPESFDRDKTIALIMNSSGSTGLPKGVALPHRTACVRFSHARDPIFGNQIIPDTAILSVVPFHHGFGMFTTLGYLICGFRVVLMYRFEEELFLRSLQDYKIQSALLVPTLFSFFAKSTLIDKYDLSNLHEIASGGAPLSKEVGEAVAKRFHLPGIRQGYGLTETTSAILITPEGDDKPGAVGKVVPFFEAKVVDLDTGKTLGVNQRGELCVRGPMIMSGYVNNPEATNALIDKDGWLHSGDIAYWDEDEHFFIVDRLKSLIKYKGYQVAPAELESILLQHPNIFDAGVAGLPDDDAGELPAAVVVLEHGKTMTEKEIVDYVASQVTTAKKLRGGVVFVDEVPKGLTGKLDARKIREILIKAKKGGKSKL
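Purified P. pyralis luciferase (10nM final) with 10uM D-luciferin and 10uM ATP (Km levels) in 50mM Tris acetate pH 7.5, 10mM Mg acetate, 0.01% Tween-20, 0.05% BSA; qHTS 6-point titration, ~60 µM downward; luminescence read.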
NPC1 prom act = activates the NPC1 promoter | hit rate 2.4% among 320,000 | AID 485313 | Huh7 NPC1 promoter luciferase reporter, 24 h | Potency, µM (series often up to 9.22 µM), inactives show top-dose activation, hits mostly activators; further: % of control where 0% means no effect; nearly all actives have a fitted effect of over 60% in size
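Stable NPC1-promoter luciferase Huh7 line; cpd (DMSO) 24 h, 37 °C, 5% CO2; Amplite luciferase reagent 10 min RT; luminescence readout. qHTS format.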
ELG1 genotox = induces genotoxicity in HEK293T cells with luciferase-tagged ELG1. HEK293T ELG1-luciferase reporter, luminescence, 16 h. Potency, µM (series often up to 46 µM), for inactives: at the top dose activity change, positive = activation, most hits filed as activators. hit rate 1.3% among 330,000. AID 504466; further: % of control where 0% means no effect; nearly all actives have a fitted effect of over 60% in size
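16 hr compound incubation (37 °C, 5% CO2) of HEK293T cells carrying luciferase-tagged ELG1; luciferase then measured by ONE-Glo luminescence after 30 min at RT.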
ELG1 repair inh = blocks ELG1-dependent DNA repair in HEK293T cells; HEK293T ELG1-luciferase reporter, luminescence, 16 h; DNA damage induced by 5-fluorouridine; Potency, µM (titrated, usually from 46.1 µM), inactives show at the top dose activity change, negative = inhibition, actives largely listed as inhibitors; hit rate 2.3% among 330,000; further: on the % scale 0 is the no-effect control and ±100 the full control effect; nearly all actives have a fitted effect of over 55% in size
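5-Fluorouridine DNA damage + compound/DMSO, 2,000 cells/well, 16 h, 37 °C/5% CO2. ONE-Glo, 30 min RT, luminescence. Readout = decrease in reporter signal.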
Numbers without * were called inactive; ? = inconclusive; nt = no result shown; ! = a repeat was not active; [ ] = another dose, or the depositor's remark. The call rests on the fitted dose curve; in most records, active means well fitted curve in the direction sought with a large enough effect; inconclusive means small, poorly fitted or top-dose-only effect, or another doubt; inactive means no such curve, though single readings can be large; an effect the other way counts as inactive or inconclusive. Potency means the concentration at half of the fitted maximal effect.

SMILES	SMN2 splice up	Rab9 prom act	FLuc modulator	NPC1 prom act	ELG1 genotox	ELG1 repair inh
Cc1ccc(N/N=C(\Cc2nc3ccccc3[nH]2)c2ccccc2)cc1	?	-12%	?	-22%	?	?
Cc1cccc(NC(=O)C(=O)N/N=C/c2ccncc2)c1	10%	-2%	-10%	-2%	2%	0%
O=C(CCC1CCCC1)Nc1ccc(Br)cn1	?	2.2µM*	-4%[2.3 µM]	?	20%	?
O=S(=O)(c1ccccc1)n1ccc(-c2cnc(-c3ccccc3)s2)n1	46%	?	15µM*	?	?	?
CSc1ncc(C(=O)Nc2cc(C)cc(C)c2)c(-c2ccccc2)n1	nt	nt	-12%	nt	nt	nt
COCC(=O)OCC(=O)c1cc(C)n(-c2ccc(Br)cc2)c1C	-4%	4%	12µM*	-1%	-3%	3%
Cc1cccc(C)c1-n1cccc1/C=C1/C(=N)N2C(=NC1=O)SN=C2S(C)(=O)=O	-37%	-3%	24µM*	-1%	0%	8%
CCOC(=O)c1c(C)[nH]c(C)c1S(=O)(=O)N1CCCC(C(=O)Nc2ccc(C)c(N(C)C)c2)C1 (configuration not stated)	nt	nt	-12%	nt	nt	nt
Cc1ccc(/C=N/Nc2ccc(C(=O)O)cc2)s1	-98%	?	0.54µM*	?	?	?
Cc1nnc(SCC(=O)Nc2cc(-c3cc(C)c(C)cc3C)nn2-c2ccccc2)s1	-23%	-1%	?	-3%	-2%	?
COC(=O)[C@@]1(Cc2ccccc2)C=C[C@@H](C)N1C(=O)c1ccccc1	-40%	nt	nt	nt	nt	nt
CCC(C)Sc1oc(-c2ccco2)nc1S(=O)(=O)c1ccc(C)cc1 (configuration not stated)	18%	nt	3%	nt	nt	nt
COC(=O)c1ccc(C(=O)NC(=S)Nc2ccc3nc(SC)sc3c2)cc1	?	3%	4%	-4%	?	18%
CCCCN(C)C(=O)CCC(=O)Nc1ccc2nc(N3CCOCC3)cc(C)c2c1	20µM*	?	?	?	6%	?
COc1ccc(/C=N\NC(=O)c2cccc(Br)c2)c(OC)c1	nt	1%	4%	-3%	-3%	4%
O=C(NOCc1ccccc1)c1ccc(Cl)cc1Cl	nt	0.4µM*	1.3µM*	0.56µM*	?	?
C=CCn1c(-c2cc(-c3ccc(C)cc3)nc3ccccc23)n[nH]c1=S	4%	-4%	11µM*	-1%	-7%	?
COc1ccc2c(CC(=O)Nc3nc(C)cs3)coc2c1	-3%	?	24µM*	10%	-3%	?
Cc1c(-c2ccc(Br)cc2)nc2ccccn12	nt	2.5µM*	2.4µM*	3.2µM*	?	?
COC(=O)[C@@H]1C[C@H]1[C@@H](N)c1ccccc1	-7%	nt	nt	nt	nt	nt
COc1cc(SC)ccc1C(=O)Nc1ncc(Cl)cc1Cl	13µM*	1.6µM*	2.4µM*	4µM*	?	?
Cc1cccc(N2CCN(C(=O)C3CCN(S(=O)(=O)c4c(C)noc4C)CC3)CC2C)c1 (configuration not stated)	-39%	-2%	1%	-1%	-5%	21µM*
O=C(c1cc(-c2ccc(F)cc2)on1)N1CCCc2ccccc21	?	?	11µM*	22%	?	?
CCc1nn2c(=O)cc(COC(=O)c3ccccc3)nc2s1	nt	nt	17µM*	nt	nt	nt
COc1ccc(-c2ccnc3c(-c4ccc(F)cc4)c(C)nn23)cc1OC	-3%	nt	0%	nt	nt	nt
SMILES	SMN2 splice up	Rab9 prom act	FLuc modulator	NPC1 prom act	ELG1 genotox	ELG1 repair inh
Cc1ccc(CN(Cc2ccco2)C(=O)c2ccccc2Br)o1	-7%	nt	-17%	nt	nt	nt
CCOC(=O)C1CCC(CN(Cc2ccc(OC)cc2)S(=O)(=O)c2ccc(F)c(C(=O)Nc3cc(Cl)ccc3OC)c2)CC1 (configuration not stated)	nt	nt	-1%	nt	nt	nt
Cc1c(NC(=O)/C=C/c2cn(-c3ccccc3)nc2-c2ccccc2)c(=O)n(-c2ccccc2)n1C	-10%	-1%	21µM*	1%	-10%	?
Nc1c(C(=O)Nc2ccc(OC(F)(F)F)cc2)nnn1Cc1ccccc1	-5%	nt	-1%	nt	nt	nt
COc1ccc(-c2nc3n(c2C)CCC3)cc1	nt	18%	?	22%	14%	?
COc1ccc(OC)c(CNS(=O)(=O)c2c(C(=O)N3CCC(C)CC3)c(C)n(C)c2C)c1	nt	nt	-2%	nt	nt	nt
CCc1ccc2[nH]c(=O)c(CN(CCN(C)C)C(=S)NCc3ccco3)cc2c1	nt	-8%	-2%	-5%	-5%	-14%
Clc1ccc(-c2cc3ccccc3[nH]2)cc1	18%	4µM*	9.5µM*	?	?	?
CC(=O)Nc1ccc(S(=O)(=O)Nc2nc3ccccc3nc2Nc2ccc(S(N)(=O)=O)cc2)cc1	5%	-1%	?	0%	1%	?
CCn1c(-c2ccc(N(C)C)cc2)nc2ccccc21	13µM*	?	0.85µM*	?	2%	?
C=CCNC(=O)c1onc(CSc2cc(C)ccc2C)c1C(=O)O	32µM*	-3%	-12%	-4%	-4%	-2%
CSc1ccccc1C(=O)NCCSc1ccccc1	27%	12%	-18%	11%	?	?
O=C(CNC(=S)NC(=O)c1cccs1)c1ccccc1	nt	17%	?	13%	?	?
O=C(COc1ccccc1C(=O)c1cnn(-c2ccccc2)c1)Nc1ccc2ccccc2c1	13µM*	?	1.5µM*	?	14%	?
CCCCOc1ccc(C(=O)N(Cc2ccc(C(C)C)cc2)C2CCS(=O)(=O)C2)cc1 (configuration not stated)	-14%	nt	-6%	nt	nt	nt
Cc1noc(C)c1COC(=O)c1ccc(F)c(S(=O)(=O)N2CCCCC2)c1	-27%	-3%	-4%	-3%	-6%	?
CC1CN(S(=O)(=O)c2ccc(C(=O)Nc3nnc(-c4ccc5c(c4)CCCC5)o3)cc2)CC(C)O1 (configuration not stated)	-62%	-32%	-15%	-30%	-11%	2.6µM*
C/C=C/c1ccc(OCCOc2ccc(C=O)cc2)c(OC)c1	-2%	-1%	-12%	1%	4%	26%
CCCNc1ccc(C(=O)OCC)cc1[N+](=O)[O-]	-11%	?	27µM*	?	?	?
CCN(CC)C(=O)Cn1c(=O)n(-c2ccc(C)c(C)c2)c(=O)c2c(C)c(C(=O)N(CC)CC)sc21	nt	nt	0%	nt	nt	nt
Cc1cccc(N/N=C/c2ccncc2)c1	nt	?	15µM*	?	?	?
COc1ccc(CN(Cc2ccco2)c2cnc(S(C)(=O)=O)nc2C(=O)Nc2ccc(C)c(Cl)c2)cc1	nt	nt	-1%	nt	nt	nt
Cc1ccc(OCc2cc(=O)n3cc(C)sc3n2)c(C)c1	-13%	nt	-15%	nt	nt	nt
COC(=O)C1=COC(O[C@H]2OC(CO)[C@H](O)C(O)C2O)[C@H]2C1C(=O)C[C@@H]2C (some centres not stated)	2%	nt	nt	nt	nt	nt
